# Test results as given in PubChem BioAssay (NCATS).
# “And” between values parts separate entries of the source, which are not always exact repeats. Equal values may be shown once. Inconclusive results are not listed. Entries that show only a call come without a potency. A number with no mark means an inactive call. The source made the active and inactive calls. Calls come from the whole dose curve; as a rule, active = well fitted curve in the direction sought with a large enough effect; inconclusive = small, poorly fitted or top-dose-only effect, or another doubt; inactive = no such curve, though single readings can be large; an effect the other way counts as inactive or inconclusive.
# Columns and labels:
# [1] = target: Cellular tumor antigen p53 (Homo sapiens) (UniProt P04637); assay: Primary qHTS for small molecule compounds that upregulate eGFP-tagged delta133p53alpha (in N-terminal) cells. (AID 2060322); conditions: NCI-H358 eGFP-delta133p53alpha fluorescence, 24 h; activation: stronger effect = higher value; note: nearly all actives have a fitted effect of over 75% in size; note: potency is the fitted concentration of half-maximal effect; for activation: series mostly up to about 56 µM
# Sequence of Cellular tumor antigen p53 (Homo sapiens) (P04637 whole entry, looked up): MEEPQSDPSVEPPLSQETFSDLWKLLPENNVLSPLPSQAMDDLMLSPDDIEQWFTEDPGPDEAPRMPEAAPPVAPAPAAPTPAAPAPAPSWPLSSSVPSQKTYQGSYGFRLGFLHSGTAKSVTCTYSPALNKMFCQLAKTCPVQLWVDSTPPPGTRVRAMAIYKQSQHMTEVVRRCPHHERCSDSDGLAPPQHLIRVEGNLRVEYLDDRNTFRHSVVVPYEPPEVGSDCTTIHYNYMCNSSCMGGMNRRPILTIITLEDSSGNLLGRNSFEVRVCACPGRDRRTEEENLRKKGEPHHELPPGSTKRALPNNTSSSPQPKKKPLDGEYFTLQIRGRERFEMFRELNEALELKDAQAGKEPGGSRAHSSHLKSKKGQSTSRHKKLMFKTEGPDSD
# Procedure, shortened: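 NCI-H358 cells pre-induced 24 h with 10 ng/ml doxycycline to express N-terminal eGFP-delta133p53alpha, then dosed 24 h at 37C without doxycycline; fixed, Hoechst-stained, GFP intensity by laser scanning cytometry, normalized to DMSO (0%) and 57.5 uM 5-azacytidine (100%).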
# [2] = target: Aldehyde dehydrogenase, mitochondrial (Homo sapiens) (UniProt P05091); assay: qHTS for Inhibitors of the Aldehyde Dehydrogenase Family (ALDH2) Primary screen (AID 2061308); note: nearly all actives have a fitted effect of over 55% in size
# [3] = target: Retinaldehyde dehydrogenase 3 (Homo sapiens) (UniProt P47895); assay: qHTS for Inhibitors of the Aldehyde Dehydrogenase Family (ALDH1A3) Primary screen (AID 2061315)
Structure (SMILES),activation [1],Potency [2],Potency [3],Potency [1],"activity change, negative = inhibition [2]","activity change, negative = inhibition [3]"
CC1(C(=O)O)CCCC2(C)C1CCC13CC(CCC21)C1(CO)OC31 (stereo not given),-9.16%,inactive,inactive,–,–,–
Cc1ccc(F)cc1C(=O)Nc1ccc(C(=O)N2Cc3cccn3Cc3ccccc32)c(Cl)c1,1.67%,inactive,inactive,–,–,–
c1ccc(N2CCN(CCc3nn[nH]n3)CC2)cc1,-1.43%,inactive,inactive,–,–,–
C=CC(C)(O)CC/C=C(\C)COC1O[C@H](CO)[C@@H](O)[C@H](O)[C@H]1O (stereo not given in full),-14.5%,inactive,inactive,–,–,–
CC1CCC2C(C)(C)[C@H](O)CC[C@]2(C)C12Cc1c(O)cc3c(c1O2)CN(C(CCC(=O)O)C(=O)O)C3=O (stereo not given in full),-2.29%,inactive,inactive,–,–,–
C[C@]12C[C@@H](O)[C@@H]3C[C@@]1(O[C@@H]1O[C@H](CO)[C@@H](O)[C@H](O)[C@H]1O)[C@]3(COC(=O)c1ccccc1)C(=O)O2,25.9%,inactive,inactive,–,–,–
CC1=C2CC(O)(C(C)(C)O)C(O[C@@H]3O[C@H](CO)[C@@H](O)[C@H](O)[C@H]3O)CC(C)C2CC1=O (stereo not given in full),-3.05%,inactive,inactive,–,–,–
C/C=C/C=C/[C@@H]1O[C@](O)([C@H](CC)C(=O)NC/C=C/C=C(\C)[C@@H](OC)[C@@H](C)C2OC(/C=C/C=C/C=C(\C)C(=O)c3c(O)cc[nH]c3=O)[C@H](O)[C@@H]2O)[C@H](O)[C@H](O)C1(C)C (stereo not given in full),-1.79%,inactive,inactive,–,–,–
COc1ncc2cc(C(=O)Nc3cc(C(=O)NCc4cccc(Cl)c4)ccc3Cl)c(=O)[nH]c2n1,–,inactive,inactive,2.69 µM (active),–,–
C=C(C(=O)O)C1CC(O)C2(C)CCCC(C)(O)C2C1 (stereo not given),1.53%,inactive,inactive,–,–,–
COc1ccc(Oc2c(Cl)cnn(C3c4ccccc4-c4ccccc43)c2=O)cc1,13.4%,inactive,inactive,–,–,–
C[C@]1(CO)CN(c2cc(C(=O)Nc3ccc4c(c3)-c3c(c(C(N)=O)nn3-c3ccc(F)cc3)CC4)c(Cl)cn2)C[C@@]1(C)CO,21.4%,inactive,inactive,–,–,–
CC(=O)N[C@H]1[C@H](O[C@H]2CC[C@]3(C)C4CC=C5[C@@H]6CC(C)(C)CC[C@]6(C(=O)O)[C@H](O)C[C@@]5(C)[C@]4(C)CC[C@H]3C2(C)C)O[C@H](CO)[C@@H](O)[C@@H]1O (stereo not given in full),9.82%,inactive,inactive,–,–,–
COc1cc(C)c(C(=O)Oc2cc(C)c(C(=O)Oc3cc(C)c(C(=O)NC(C)C(=O)O)c(O)c3)c(O[C@@H]3O[C@H](CO)[C@@H](O)[C@H](O)[C@H]3OC(C)=O)c2)c(OC)c1 (stereo not given in full),-7.63%,inactive,inactive,–,–,–
CC1=CC(=O)CC2C1(O)CCC(C)C21CC(c2ccoc2)OC1=O (stereo not given),6.87%,inactive,inactive,–,–,–
N#CCc1ccc(O)cc1O[C@@H]1O[C@H](CO)[C@@H](O)[C@H](O)[C@H]1O,-11.6%,inactive,inactive,–,–,–
COC(=O)C1=CO[C@@H](O[C@@H]2O[C@H](CO)[C@@H](O)[C@H](O)[C@H]2O)/C(=C\CO)[C@@H]1CC(=O)OCCc1ccc(O)cc1,-20.6%,inactive,inactive,–,–,–
CC1=CC(=O)[C@@]2(C(C)C)C[C@@H]12,17.7%,inactive,inactive,–,–,–
CCOC(=O)c1csc(Nc2ccc(Cl)cc2)n1,-7%,inactive,inactive,–,–,–
NC(=O)[C@H](Cc1ccccc1)NC(=O)[C@H](CCCN=C(N)N)NC(=O)C12CC3CC(CC(C3)C1)C2,-9%,–,–,–,0.973% [at 11.2 µM],-5.76% [at 11.2 µM]
CC(=O)c1c(C)cc(O[C@@H]2O[C@H](CO)[C@@H](O)[C@H](O)[C@H]2O)cc1O,-9.92%,inactive,inactive,–,–,–
COC(=O)C1(Cc2ccc(O)cc2)OC(=O)C(OC)=C1c1ccc(O)cc1 (stereo not given),-7.63%,inactive,inactive,–,–,–
CC1(C)C[C@H](O)C[C@@]2(C)[C@H]1[C@H](O)C=C1COC(=O)[C@@]12O,6.11%,inactive,inactive,–,–,–
C[C@H]1[C@H](C)CC[C@]2(C(=O)O)CC[C@]3(C(=O)O)C(=CCC4[C@@]5(C)CC[C@H](O[C@@H]6O[C@@H](C)[C@H](O)[C@@H](O)[C@H]6O)C(C)(C)C5CC[C@]43C)[C@H]12 (stereo not given in full),-4.58%,inactive,inactive,–,–,–
COc1ccc2c(c1)C(=O)N(CCc1ccc(S(=O)(=O)NC(=O)NC3CCCCC3)cc1)C(=O)C2(C)C,-11.7% and 6.33%,inactive,inactive,–,–,–
